This note sets out measurements from the supplement of paper PMC4022240.

± gives the standard deviation.

What all share (assay): peptide microarray binding signal (635 nm), min-max normalized on array (fraction of array maximum); higher = stronger binding
What all share (conditions): peptide region: H3 5-17

Assay [1] deals with T1, HaloTag-ATRX ADD domain (163-292).
T1 chain: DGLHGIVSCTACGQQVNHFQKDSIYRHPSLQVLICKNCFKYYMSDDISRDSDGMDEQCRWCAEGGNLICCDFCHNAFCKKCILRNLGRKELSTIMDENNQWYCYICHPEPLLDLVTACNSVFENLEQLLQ
In short, it runs like this: (§1)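 Two probe formats were used for 1 h at 4°C: biotin-labelled HaloTag reader fusions (10 nM to 1 μM) with streptavidin-Alexa Fluor 647, and rabbit histone antibodies (1:10,000 to 1:2,000) with anti-rabbit Alexa 647. Both were applied to nitrocellulose arrays of histone 13-mer peptide–cellulose conjugates printed in triplicate with a Cy3 tracer and blocked overnight at 4°C. Signal was read at 635 nm and misprints at 532 nm on an Axon GenePix 4000B. Binding signal is expressed as the triplicate-spot mean intensity, min-max scaled for each library.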

Assay [2] deals with HaloTag-ING2 PHD (mouse Ing2 200-280). In short, it runs like this: as §1
The target of assay [3] is anti-H3K4me3 antibody ab8580. In short, it runs like this:
as §1

In assay [4] the target is anti-H3K9me3 antibody ab8898. In short, it runs like this: as §1
Setting [5] is: peptide modifications: H3K9me2, binder concentration: 1:2,000 dilution.
The mark [6] stands for this setting: peptide modifications: H3K9me2, binder concentration: 1:10,000 dilution.
Where [7] appears, read: peptide modifications: H3K9me1 H3S10ph, binder concentration: 1:2,000 dilution.
[8] abbreviates: peptide modifications: H3K9me1 H3S10ph, binder concentration: 1:10,000 dilution.
Where [9] appears, read: peptide modifications: H3K9me1 H3K14ac, binder concentration: 1:2,000 dilution.
[10] abbreviates: peptide modifications: H3K9me1 H3K14ac, binder concentration: 1:10,000 dilution.
[11] abbreviates: peptide modifications: H3K9me1 H3K14me2, binder concentration: 1:2,000 dilution.
Where [12] appears, read: peptide modifications: H3K9me1 H3K14me2, binder concentration: 1:10,000 dilution.
[13] abbreviates: peptide modifications: H3K9me1 H3K14me3, binder concentration: 1:2,000 dilution.
[14] abbreviates: peptide modifications: H3K9me1 H3K14me3, binder concentration: 1:10,000 dilution.
Where [15] appears, read: peptide modifications: H3K9me2 H3T11ph, binder concentration: 1:2,000 dilution.
[16] abbreviates: peptide modifications: H3K9me2 H3T11ph, binder concentration: 1:10,000 dilution.
Where [17] appears, read: peptide modifications: H3K9me2 H3K14me2, binder concentration: 1:2,000 dilution.
The mark [18] stands for this setting: peptide modifications: H3K9me2 H3K14me2, binder concentration: 1:10,000 dilution.
The mark [19] stands for this setting: peptide modifications: H3K9me2 H3S10ph, binder concentration: 1:2,000 dilution.
[20] abbreviates: peptide modifications: H3K9me2 H3S10ph, binder concentration: 1:10,000 dilution.
Where [21] appears, read: peptide modifications: H3K9me1 H3K14me1, binder concentration: 1:2,000 dilution.
Where [22] appears, read: peptide modifications: H3K9me1 H3K14me1, binder concentration: 1:10,000 dilution.
[23] abbreviates: peptide modifications: H3K9me2 H3K14ac, binder concentration: 1:2,000 dilution.
[24] abbreviates: peptide modifications: H3K9me2 H3K14ac, binder concentration: 1:10,000 dilution.

With QTARKSTGGKAPR [H3 5-17 Q T A R Kme2 S T G G K A P R], the “peptide microarray binding signal” value was 0.0133 ± 0.0071 in assay [1] (peptide modifications: H3K9me2, binder concentration: 50 nM); 0.0011 ± 2.1e-05 in assay [1] (peptide modifications: H3K9me2, binder concentration: 500 nM); 0.00334 ± 9.6e-05 in assay [2] (peptide modifications: H3K9me2, binder concentration: 10 nM); 0.00248 ± 8.6e-05 in assay [2] (peptide modifications: H3K9me2, binder concentration: 100 nM); 0.00583 ± 0.0036 in assay [3] (setting [5]); 0.0112 ± 0.0032 in assay [3] (setting [6]). Besides, the “peptide microarray binding signal” value in assay [4] (setting [5]) turned out to be 0.00489 ± 0.0019; in assay [4] (setting [6]), 0.003 ± 0.00036.
Consider QTARKSTGGKAPR [H3 5-17 Q T A R Kme Sph T G G K A P R], for which the “peptide microarray binding signal” value in assay [1] (peptide modifications: H3K9me1 H3S10ph, binder concentration: 50 nM) was 0.0069 ± 0.00042; in assay [1] (peptide modifications: H3K9me1 H3S10ph, binder concentration: 500 nM) it was 0.0164 ± 0.0026; in assay [2] (peptide modifications: H3K9me1 H3S10ph, binder concentration: 10 nM), 0.0181 ± 0.0013; in assay [2] (peptide modifications: H3K9me1 H3S10ph, binder concentration: 100 nM) it was 0.0405 ± 0.00099; in assay [3] (setting [7]) it was 0.00281 ± 0.00031; in assay [3] (setting [8]), 0.0028 ± 0.00019. The results for the “peptide microarray binding signal” value in assay [4] (setting [7]) and in assay [4] (setting [8]) were 0.0251 ± 0.0037 and 0.00865 ± 0.0014, respectively.
Turning to QTARKSTGGKAPR [H3 5-17 Q T A R Kme S T G G Kac A P R], the “peptide microarray binding signal” value in assay [1] (peptide modifications: H3K9me1 H3K14ac, binder concentration: 50 nM) was 0.00661 ± 0.00012; in assay [1] (peptide modifications: H3K9me1 H3K14ac, binder concentration: 500 nM) it was 0.0218 ± 0.0024; in assay [2] (peptide modifications: H3K9me1 H3K14ac, binder concentration: 10 nM), 0.0233 ± 0.0035; in assay [2] (peptide modifications: H3K9me1 H3K14ac, binder concentration: 100 nM), 0.0424 ± 0.0029; in assay [3] (setting [9]), 0.00255 ± 0.00039; in assay [3] (setting [10]), 0.00228 ± 0.00016. Also, the “peptide microarray binding signal” value is 0.0548 ± 0.0034 in assay [4] (setting [9]) and 0.016 ± 0.00023 in assay [4] (setting [10]).
Take QTARKSTGGKAPR [H3 5-17 Q T A R Kme S T G G Kme2 A P R]: the “peptide microarray binding signal” value is 0.004514 ± 3.4e-05 in assay [1] (peptide modifications: H3K9me1 H3K14me2, binder concentration: 50 nM); 0.00667 ± 0.00028 in assay [1] (peptide modifications: H3K9me1 H3K14me2, binder concentration: 500 nM); 0.00555 ± 0.0003 in assay [2] (peptide modifications: H3K9me1 H3K14me2, binder concentration: 10 nM); 0.00595 ± 0.00024 in assay [2] (peptide modifications: H3K9me1 H3K14me2, binder concentration: 100 nM); 0.00206 ± 0.00041 in assay [3] (setting [11]); 0.00211 ± 0.00015 in assay [3] (setting [12]). The “peptide microarray binding signal” value in assay [4] (setting [11]) is 0.00979 ± 0.0019; in assay [4] (setting [12]) it was 0.00352 ± 0.00022.
Take QTARKSTGGKAPR [H3 5-17 Q T A R Kme S T G G Kme3 A P R]: the “peptide microarray binding signal” value in assay [1] (peptide modifications: H3K9me1 H3K14me3, binder concentration: 50 nM) amounted to 0.00611 ± 0.00085; in assay [1] (peptide modifications: H3K9me1 H3K14me3, binder concentration: 500 nM), 0.011 ± 0.0017; in assay [2] (peptide modifications: H3K9me1 H3K14me3, binder concentration: 10 nM), 0.018 ± 0.003; in assay [2] (peptide modifications: H3K9me1 H3K14me3, binder concentration: 100 nM), 0.00935 ± 0.0036; in assay [3] (setting [13]) it was 0.0233 ± 0.01; in assay [3] (setting [14]) it was 0.0338 ± 0.015. Further, the “peptide microarray binding signal” value amounted to 0.0215 ± 0.0054 in assay [4] (setting [13]) and 0.016 ± 0.0043 in assay [4] (setting [14]).
Consider QTARKSTGGKAPR [H3 5-17 Q T A R Kme2 S Tph G G K A P R], for which the “peptide microarray binding signal” value in assay [1] (peptide modifications: H3K9me2 H3T11ph, binder concentration: 50 nM) was 0.00201 ± 3.7e-05; in assay [1] (peptide modifications: H3K9me2 H3T11ph, binder concentration: 500 nM) it was 0.00319 ± 6.5e-05; in assay [2] (peptide modifications: H3K9me2 H3T11ph, binder concentration: 10 nM), 0.0031 ± 7.8e-05; in assay [2] (peptide modifications: H3K9me2 H3T11ph, binder concentration: 100 nM), 0.0022 ± 3.7e-05; in assay [3] (setting [15]) it was 0.000396 ± 7e-06; in assay [3] (setting [16]), 0.000799 ± 8.3e-06. Moreover, the “peptide microarray binding signal” value in assay [4] (setting [15]) was 0.0382 ± 0.01; in assay [4] (setting [16]) it was 0.0291 ± 0.0025.
Consider QTARKSTGGKAPR [H3 5-17 Q T A R Kme2 S T G G Kme2 A P R], for which the “peptide microarray binding signal” value in assay [1] (peptide modifications: H3K9me2 H3K14me2, binder concentration: 50 nM) is 0.00555 ± 0.0003; in assay [1] (peptide modifications: H3K9me2 H3K14me2, binder concentration: 500 nM) it was 0.011 ± 0.00059; in assay [2] (peptide modifications: H3K9me2 H3K14me2, binder concentration: 10 nM), 0.00937 ± 0.00041; in assay [2] (peptide modifications: H3K9me2 H3K14me2, binder concentration: 100 nM), 0.00999 ± 0.0011; in assay [3] (setting [17]) it was 0.00672 ± 0.00077; in assay [3] (setting [18]), 0.00496 ± 0.00056. Besides, the results for the “peptide microarray binding signal” value in assay [4] (setting [17]) and in assay [4] (setting [18]) were 0.175 ± 0.021 and 0.0735 ± 0.0023, respectively.
On to QTARKSTGGKAPR [H3 5-17 Q T A R Kme2 Sph T G G K A P R], for which the “peptide microarray binding signal” value in assay [1] (peptide modifications: H3K9me2 H3S10ph, binder concentration: 50 nM) turned out to be 0.00806 ± 0.00056; in assay [1] (peptide modifications: H3K9me2 H3S10ph, binder concentration: 500 nM), 0.0147 ± 0.00082; in assay [2] (peptide modifications: H3K9me2 H3S10ph, binder concentration: 10 nM), 0.03 ± 0.0049; in assay [2] (peptide modifications: H3K9me2 H3S10ph, binder concentration: 100 nM), 0.0527 ± 0.017; in assay [3] (setting [19]), 0.0068 ± 0.00063; in assay [3] (setting [20]) it was 0.00639 ± 0.00076. Moreover, the “peptide microarray binding signal” value in assay [4] (setting [19]) stood at 0.193 ± 0.067; in assay [4] (setting [20]), 0.0868 ± 0.021.
In the case of QTARKSTGGKAPR [H3 5-17 Q T A R Kme S T G G Kme A P R], the “peptide microarray binding signal” value in assay [1] (peptide modifications: H3K9me1 H3K14me1, binder concentration: 50 nM) was 0.00339 ± 6.1e-05; in assay [1] (peptide modifications: H3K9me1 H3K14me1, binder concentration: 500 nM), 0.00657 ± 6.6e-05; in assay [2] (peptide modifications: H3K9me1 H3K14me1, binder concentration: 10 nM) it was 0.00388 ± 5.4e-05; in assay [2] (peptide modifications: H3K9me1 H3K14me1, binder concentration: 100 nM) it was 0.0145 ± 0.0038; in assay [3] (setting [21]), 0.00068 ± 1.9e-05; in assay [3] (setting [22]), 0.000571 ± 1.1e-05. Moreover, the “peptide microarray binding signal” value in assay [4] (setting [21]) was determined as 0.0061 ± 0.0011; in assay [4] (setting [22]) it was 0.00283 ± 0.00027.
Turning to QTARKSTGGKAPR [H3 5-17 Q T A R Kme2 S T G G Kac A P R], the “peptide microarray binding signal” value in assay [1] (peptide modifications: H3K9me2 H3K14ac, binder concentration: 50 nM) worked out at 0.002382 ± 1.1e-05; in assay [1] (peptide modifications: H3K9me2 H3K14ac, binder concentration: 500 nM), 0.0103 ± 0.00014; in assay [2] (peptide modifications: H3K9me2 H3K14ac, binder concentration: 10 nM), 0.0115 ± 0.001; in assay [2] (peptide modifications: H3K9me2 H3K14ac, binder concentration: 100 nM), 0.00886 ± 0.0033; in assay [3] (setting [23]), 0.00225 ± 0.00054; in assay [3] (setting [24]), 0.00228 ± 0.00034. The “peptide microarray binding signal” value turned out to be 0.0906 ± 0.0013 in assay [4] (setting [23]) and 0.0371 ± 0.015 in assay [4] (setting [24]).
